Experimental data published in PubChem BioAssay (EPA / NIEHS).
Active and inactive are the calls of the source. The calls were made as follows: active = hit-call score of the fitted dose curve at least 0.9, where 1 is the maximum; inactive = score below 0.9.

Columns and labels:
[1] = APR_HepG2_P-H2AX_72hr: Apredica 72-hour HepG2 Assay for H2AX Phosphorylation (AID 2282916); details: imaging, actives raise or lower the signal;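 also: phospho-histone H2A.x immunostain intensity per cell marking DNA damage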
In short: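 Human hepatoma HepG2 cells are dosed across ten concentrations (0.39 to 200 uM, 0.5% v/v DMSO) and incubated 72 hr. Phospho-histone H2A.x is then detected by antibody staining alongside c-Jun and Hoechst, and quantified by automated fluorescence imaging.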

[2] = APR_HepG2_MitoMembPot_72hr: Apredica 72-hour HepG2 Assay for Mitochondrial Membrane Potential (AID 2282917); details: imaging, actives raise or lower the signal
In short: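 HepG2 cells dosed 72 hr with compound at 0.39–200 uM in duplicate, 0.5% v/v DMSO final. Mitochondria stained with 250 nM MitoTracker Red CMXRos for 30 min before formaldehyde fixation, imaged by high-content fluorescence; bidirectional fit versus DMSO.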

[3] = APR_HepG2_MitoticArrest_72hr: Apredica 72-hour HepG2 Assay for Mitotic Arrest (AID 2282918); details: high-content imaging, actives raise or lower the signal
In short: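 Read-out is phospho-histone H3 immunofluorescence with Hoechst nuclear segmentation, imaged at 20x. Human HepG2 liver cells received ten concentrations (0.39–200 uM, final DMSO 0.5% v/v) for 72 hr before fixation. Gain or loss of signal was fitted relative to DMSO.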

[4] = APR_HepG2_MicrotubuleCSK_72hr: Apredica 72-hour HepG2 Assay for Microtubule CSK Stabilty (AID 2282919); details: HepG2 microtubule cytoskeleton, high-content imaging, actives raise or lower the signal
In short: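 HepG2, 72 hr cmpd exposure, 0.39–200 uM (10 pts, duplicate), 0.5% DMSO. 3.7% formaldehyde fix, 0.5% Triton perm, anti-alpha-tubulin/Cy5 plus Hoechst. HCS fluorescence intensity; bidirectional fit vs DMSO baseline; taxol as positive control.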

[5] = APR_HepG2_P-H2AX_24hr: Apredica 24-hour HepG2 Assay for H2AX Phosphorylation (AID 2282920); details: high-content imaging, actives raise or lower the signal
In short: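 HepG2, 24 hr, cpd 0.39–200 uM (10 conc, duplicate), DMSO 0.5% v/v final. Fix 3.7% formaldehyde, Triton X-100 permeabilize, anti-phospho-H2A.x 1:200 + Hoechst 2 ug/mL. Imaged, bidirectional fit vs DMSO.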

[6] = APR_HepG2_StressKinase_72hr: Apredica 72-hour HepG2 Assay for Stress Kinase (AID 2282921); details: HepG2 stress kinase (phospho-c-Jun) imaging, actives raise or lower the signal
In short: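 After a 72 h compound treatment spanning 0.39 to 200 uM, formaldehyde-fixed cells are labelled for phosphorylated c-Jun and nuclei, imaged by automated fluorescence microscopy, and activity is fitted in both directions relative to DMSO controls.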

[7] = APR_HepG2_StressKinase_24hr: Apredica 24-hour HepG2 Assay for Stress Kinase (AID 2282922); details: HepG2 stress kinase (phospho-c-Jun) imaging, actives raise or lower the signal
In short: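 Read-out: phospho-c-Jun immunofluorescence (Cy3 secondary) quantified by high-content imaging at 20x, nuclei defined by Hoechst 33342. Human HepG2 liver cells dosed 24 hr, 0.39–200 uM, DMSO 0.5% v/v; gain or loss of signal fitted relative to DMSO.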

[8] = APR_HepG2_p53Act_72hr: Apredica 72-hour HepG2 Assay for p53 Activation (AID 2282923); details: high-content imaging, actives raise or lower the signal;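 also: average cellular p53 protein immunofluorescence intensity in HepG2 cells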
In short: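 Imaging-based endpoint: after 72 hr compound exposure (up to 200 uM, 0.5% DMSO), fixed and permeabilized monolayers were labelled with anti-p53 antibody and imaged; signal change in either direction was fitted relative to DMSO controls.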

[9] = APR_HepG2_MitoMass_72hr: Apredica 72-hour HepG2 Assay for Mitochondrial Mass (AID 2282924); details: high-content imaging, actives raise or lower the signal;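 also: MitoTracker Red CMXRos stain intensity per cell imaged as mitochondrial mass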
In short: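 Read-out: MitoTracker Red fluorescence intensity from automated imaging (20x, six fields per well) in human HepG2 liver cells. Dosing ran 72 hr, 0.39–200 uM, 0.5% DMSO; bidirectional curve fitting versus DMSO baseline.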

[10] = APR_HepG2_NuclearSize_72hr: Apredica 72-hour HepG2 Assay for Nuclear Size (AID 2282925); details: high-content imaging, actives raise or lower the signal
In short: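 Read-out: nuclear diameter from Hoechst 33342 images (ArrayScan, 20x, six fields/well), via cell-cycle image analysis. HepG2 were dosed 0.39–200 uM for 72 hr in 0.5% DMSO. Bidirectional fit relative to DMSO.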

[11] = ATG_CRE_CIS: Attagene CIS-FACTORIAL HepG2 Assay for human cAMP Responsive Element (CRE) binding protein 3 (AID 2282926); details: HepG2 CRE cis-reporter, Attagene multiplexed mRNA; actives raise or lower the signal
In short: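 Assay format: transient reporter transfection of HepG2, 24 h treatment, total RNA isolation with DNase I step. Reporter abundance read by fluorescence after PCR and capillary separation; DMSO-normalised gain or loss fitting.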

[12] = target: CCAAT/enhancer-binding protein beta (Homo sapiens) (UniProt P17676); experiment: ATG_C_EBP_CIS: Attagene CIS-FACTORIAL HepG2 Assay for human CCAAT/Enhancer Binding Protein (C/EBP) beta (AID 2282927); details: HepG2 Attagene cis-factorial transcription factor reporter; actives raise or lower the signal
CCAAT/enhancer-binding protein beta (Homo sapiens), sequence (P17676 whole entry, looked up): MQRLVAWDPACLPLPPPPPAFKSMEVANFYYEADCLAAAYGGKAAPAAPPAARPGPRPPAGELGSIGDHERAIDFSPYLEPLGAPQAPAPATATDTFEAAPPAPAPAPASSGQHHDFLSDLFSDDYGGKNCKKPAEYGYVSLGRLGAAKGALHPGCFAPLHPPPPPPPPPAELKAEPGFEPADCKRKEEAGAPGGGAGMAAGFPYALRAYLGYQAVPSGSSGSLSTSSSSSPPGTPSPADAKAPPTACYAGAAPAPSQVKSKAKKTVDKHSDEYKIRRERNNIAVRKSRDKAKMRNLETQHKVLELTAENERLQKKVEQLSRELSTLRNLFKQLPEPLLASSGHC
In short: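 Transiently transfected HepG2 (MRTU library, endogenous TF-driven promoters); 24 h dosing; total RNA → oligo(dT) RT → PCR → 6-FAM primer extension → HpaI digest → CE; fit bidirectionally vs DMSO.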

[13] = ATG_CMV_CIS: Attagene CIS-FACTORIAL HepG2 Assay for human CMV (Internal Marker) (AID 2282928); details: HepG2 CMV promoter reporter, transcription factor profiling; actives raise or lower the signal;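 also: endpoint acts as a background internal control marker rather than a target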
In short: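 Fluorescence intensity of RT-PCR-derived reporter fragments, resolved by capillary electrophoresis, gives the signal. HepG2 liver cells bearing transfected cis-element reporters were treated 24 h; activity in either direction was fit relative to DMSO-treated controls.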

[14] = ATG_DR4_LXR_CIS: Attagene CIS-FACTORIAL HepG2 Assay for human Liver X Receptor (LXR), DR4 submotif (AID 2282929); details: HepG2 Attagene DR4 cis-reporter, mRNA transcription; actives raise or lower the signal
In short: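 Measures endogenous transcription factor activity via a DR4-driven reporter transcript in human HepG2 cells. Compounds incubated 24 h; mRNA quantified by RT-PCR and capillary electrophoresis, analysed as gain or loss of signal versus DMSO.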

[15] = target: Aryl hydrocarbon receptor (Homo sapiens) (UniProt P35869); experiment: ATG_Ahr_CIS: Attagene CIS-FACTORIAL HepG2 Assay for human Aryl Hydrocarbon Receptor (Ahr) (AID 2282930); details: HepG2 AhR cis-factorial reporter transcription; actives raise or lower the signal
Aryl hydrocarbon receptor (Homo sapiens), sequence (P35869 whole entry, looked up): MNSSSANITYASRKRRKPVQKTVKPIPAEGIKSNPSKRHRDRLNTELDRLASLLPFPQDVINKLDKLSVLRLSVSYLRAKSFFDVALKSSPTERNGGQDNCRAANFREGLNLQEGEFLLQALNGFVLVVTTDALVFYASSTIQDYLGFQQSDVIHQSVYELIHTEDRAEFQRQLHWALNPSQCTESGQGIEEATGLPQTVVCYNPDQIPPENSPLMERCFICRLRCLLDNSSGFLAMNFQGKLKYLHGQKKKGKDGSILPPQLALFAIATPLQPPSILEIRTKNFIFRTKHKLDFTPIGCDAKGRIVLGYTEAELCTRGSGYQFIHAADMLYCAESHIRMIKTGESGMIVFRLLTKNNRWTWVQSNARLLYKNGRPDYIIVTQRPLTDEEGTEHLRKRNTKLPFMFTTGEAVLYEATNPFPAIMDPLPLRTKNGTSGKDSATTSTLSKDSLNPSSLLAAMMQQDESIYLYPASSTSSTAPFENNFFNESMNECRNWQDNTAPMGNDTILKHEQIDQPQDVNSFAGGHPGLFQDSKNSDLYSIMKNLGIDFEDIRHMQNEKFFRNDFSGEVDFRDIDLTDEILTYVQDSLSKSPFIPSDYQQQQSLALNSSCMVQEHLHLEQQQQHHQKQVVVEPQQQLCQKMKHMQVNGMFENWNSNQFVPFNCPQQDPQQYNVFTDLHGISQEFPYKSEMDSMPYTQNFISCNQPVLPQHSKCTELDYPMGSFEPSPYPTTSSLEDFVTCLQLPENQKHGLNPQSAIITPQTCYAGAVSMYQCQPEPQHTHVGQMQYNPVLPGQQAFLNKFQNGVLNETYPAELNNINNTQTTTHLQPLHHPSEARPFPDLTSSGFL
In short: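 Read-out: reporter mRNA quantified by RT-PCR with fluorescent primer extension and capillary electrophoresis. Human HepG2 liver cells carried transfected cis-promoter reporter units and were exposed to chemical for 24 h; gain or loss fitted relative to DMSO.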

[16] = ATG_BRE_CIS: Attagene CIS-FACTORIAL HepG2 Assay for human Bone Morphogenetic Protein (BMP) Response Element (BRE) (AID 2282933); details: HepG2 BMP response element reporter, Attagene transcription factor profiling; actives raise or lower the signal
In short: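 Endogenous transcription factor activity at a BMP response element was monitored in transfected HepG2 cells 24 h after dosing. Fluorescent RT-PCR products were resolved by capillary electrophoresis, and activity was fitted in both directions versus DMSO.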

[17] = target: Transcription factor E2F1 (Homo sapiens) (UniProt Q01094); experiment: ATG_E2F_CIS: Attagene CIS-FACTORIAL HepG2 Assay for human E2F Transcription Factor 1 (AID 2282935); details: HepG2 Attagene cis-reporter, E2F reporter RNA transcripts; actives raise or lower the signal
Transcription factor E2F1 (Homo sapiens), sequence (Q01094 whole entry, looked up): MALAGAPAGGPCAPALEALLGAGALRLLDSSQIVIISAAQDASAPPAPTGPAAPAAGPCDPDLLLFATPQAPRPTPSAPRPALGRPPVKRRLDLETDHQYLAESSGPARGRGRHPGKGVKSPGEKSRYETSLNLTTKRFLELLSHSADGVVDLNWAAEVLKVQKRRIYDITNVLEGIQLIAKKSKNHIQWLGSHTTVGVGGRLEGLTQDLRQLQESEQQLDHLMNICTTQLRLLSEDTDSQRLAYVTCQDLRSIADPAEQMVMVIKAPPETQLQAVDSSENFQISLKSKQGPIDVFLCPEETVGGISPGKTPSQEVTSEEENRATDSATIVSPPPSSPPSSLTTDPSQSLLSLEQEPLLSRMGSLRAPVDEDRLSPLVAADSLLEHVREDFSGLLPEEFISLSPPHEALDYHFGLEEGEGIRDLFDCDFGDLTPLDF
In short: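 Liver-derived HepG2 cells expressing transfected promoter-driven reporter units received test chemical for 24 hours. Signal gains or losses were fitted bidirectionally against DMSO.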

[18] = target: Retinoic acid receptor alpha (Homo sapiens) (UniProt P10276); experiment: ATG_DR5_RAR_CIS: Attagene CIS-FACTORIAL HepG2 Assay for human Retinoic Acid Receptor Alpha (RARE), DR5 submotif (AID 2282934); details: HepG2 Attagene cis-factorial RARE DR5 reporter, mRNA; actives raise or lower the signal;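 as to AC50: reporter responds to endogenous RAR alpha beta and gamma in HepG2 not RARA alone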
Retinoic acid receptor alpha (Homo sapiens), sequence (P10276 whole entry, looked up): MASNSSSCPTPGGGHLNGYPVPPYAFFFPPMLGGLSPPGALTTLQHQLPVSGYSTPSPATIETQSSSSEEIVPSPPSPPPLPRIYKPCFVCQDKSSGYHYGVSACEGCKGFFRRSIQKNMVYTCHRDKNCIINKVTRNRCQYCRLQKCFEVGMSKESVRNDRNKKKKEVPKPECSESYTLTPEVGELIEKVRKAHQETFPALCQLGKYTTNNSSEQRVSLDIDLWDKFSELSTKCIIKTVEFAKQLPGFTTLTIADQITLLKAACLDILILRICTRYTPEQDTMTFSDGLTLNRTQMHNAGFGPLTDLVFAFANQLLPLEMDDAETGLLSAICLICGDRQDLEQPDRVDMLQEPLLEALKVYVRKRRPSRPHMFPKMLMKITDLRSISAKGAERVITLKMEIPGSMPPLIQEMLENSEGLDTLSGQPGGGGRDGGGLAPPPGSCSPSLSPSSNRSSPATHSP
In short: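 Read-out: DR5-driven reporter transcript measured by RT-PCR, 6-FAM primer extension, HpaI digest and capillary electrophoresis. Human HepG2 liver cells carry transiently transfected cis-element reporter constructs; dosing lasts 24 h. Gain or loss of signal fitted against DMSO baseline.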

[19] = ATG_AP_1_CIS: Attagene CIS-FACTORIAL HepG2 Assay for human Activator Protein 1 (AP-1) (AID 2282931); details: HepG2 Attagene cis-factorial AP-1 reporter mRNA; actives raise or lower the signal
In short: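 Bidirectional concentration-response fitting against DMSO controls. Underlying signal: reporter mRNA from cis-promoter constructs in transiently transfected HepG2, measured after 24 h by RT-PCR and capillary electrophoresis.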

[20] = ATG_AP_2_CIS: Attagene CIS-FACTORIAL HepG2 Assay for human Activator Protein 2 (AP-2) (AID 2282932); details: HepG2 AP-2 cis-reporter, Attagene transcription factor profiling; actives raise or lower the signal
In short: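 Liver-derived HepG2 line, cis-reporter system measuring endogenous factors; 24 h dosing; reporter mRNA detected by fluorescent RT-PCR and capillary electrophoresis.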

Measured: AC50

CCCCOC(=O)[C@@H](C)Oc1ccc(Oc2ccc(C#N)cc2F)cc1
not listed: [18] | [19] | [20]
inactive: all other assays above

CSc1nnc(C(C)(C)C)c(=O)n1N
not listed: [15] | [19] | [20]
inactive: all other assays above

Cc1cc(C2CC2)nc(Nc2ccccc2)n1
active: [1] 51.8 µM | [3] 70.1 µM | [4] 56.9 µM | [11] 18 µM | [13] 13.1 µM | [19] 32.2 µM | [16] 33.5 µM | [18] 12.3 µM
not listed: [15]
inactive: all other assays above

CCOP(=O)(SC(C)CC)N1CCSC1=O (stereo not drawn)
not listed: [8] | [19]
inactive: all other assays above

CCCCSP(=O)(SCCCC)SCCCC
active: [2] 157 µM | [13] 39.3 µM | [14] 72.9 µM | [16] 40.1 µM | [17] 58.3 µM
not listed: [19] | [20]
inactive: all other assays above

CC(Oc1cccc(Cl)c1)C(=O)O (stereo not drawn)
inactive: all assays above

CCC(=NOC/C=C/Cl)C1=C(O)CC(C2CCOCC2)CC1=O (stereo not drawn)
not listed: [18] | [19] | [20]
inactive: all other assays above

CN(C)NC(=O)CCC(=O)O
not listed: [20]
inactive: all other assays above

CN(C)C(=O)Nc1cccc(C(F)(F)F)c1
not listed: [19] | [20]
inactive: all other assays above
